Source: ChEMBL document CHEMBL1961873, “Compounds: GSK PKIS; Assays: Nanosyn kinase panel” (2012)

Experiments:
[1] = target: Ribosomal protein S6 kinase alpha-6 (Homo sapiens) (UniProt Q9UK32); conditions: at 1 µM;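 also: each value is a mean inhibition of RSK4 from a GSK PKIS panel screen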
[2] = target: T1, Serine/threonine-protein kinase Sgk1 (Homo sapiens) (UniProt O00141); conditions: at 0.1 µM
T1 sequence (whole entry): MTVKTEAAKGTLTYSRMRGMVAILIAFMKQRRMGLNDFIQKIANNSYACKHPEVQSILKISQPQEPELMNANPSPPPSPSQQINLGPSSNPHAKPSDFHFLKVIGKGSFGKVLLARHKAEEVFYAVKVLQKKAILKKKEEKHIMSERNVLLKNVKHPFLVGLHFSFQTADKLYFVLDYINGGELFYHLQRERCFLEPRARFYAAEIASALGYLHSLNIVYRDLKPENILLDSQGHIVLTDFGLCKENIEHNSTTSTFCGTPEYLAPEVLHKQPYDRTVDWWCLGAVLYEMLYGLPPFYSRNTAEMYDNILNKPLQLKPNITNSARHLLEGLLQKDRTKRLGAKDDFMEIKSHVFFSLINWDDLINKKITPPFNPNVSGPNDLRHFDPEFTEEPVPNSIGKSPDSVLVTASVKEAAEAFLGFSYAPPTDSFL

[3] = target: T1, Serine/threonine-protein kinase Sgk1 (Homo sapiens); conditions: at 1 µM
[4] = target: T2, Serine/threonine-protein kinase Sgk2 (Homo sapiens) (UniProt Q9HBY8); conditions: at 0.1 µM
T2 sequence (whole entry): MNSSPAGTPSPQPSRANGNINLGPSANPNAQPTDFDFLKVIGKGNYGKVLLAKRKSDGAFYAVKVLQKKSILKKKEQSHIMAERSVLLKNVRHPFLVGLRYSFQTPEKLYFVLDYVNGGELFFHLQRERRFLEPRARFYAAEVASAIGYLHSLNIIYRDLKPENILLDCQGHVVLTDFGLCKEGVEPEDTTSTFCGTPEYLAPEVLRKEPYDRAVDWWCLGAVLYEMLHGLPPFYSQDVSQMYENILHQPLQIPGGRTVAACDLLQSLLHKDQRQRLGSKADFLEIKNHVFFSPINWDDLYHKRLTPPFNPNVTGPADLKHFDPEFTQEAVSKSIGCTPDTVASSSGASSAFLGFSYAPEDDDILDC

[5] = target: T2, Serine/threonine-protein kinase Sgk2 (Homo sapiens); conditions: at 1 µM
[6] = target: T3, Serine/threonine-protein kinase Sgk3 (Homo sapiens) (UniProt Q96BR1); conditions: at 0.1 µM
T3 sequence (whole entry): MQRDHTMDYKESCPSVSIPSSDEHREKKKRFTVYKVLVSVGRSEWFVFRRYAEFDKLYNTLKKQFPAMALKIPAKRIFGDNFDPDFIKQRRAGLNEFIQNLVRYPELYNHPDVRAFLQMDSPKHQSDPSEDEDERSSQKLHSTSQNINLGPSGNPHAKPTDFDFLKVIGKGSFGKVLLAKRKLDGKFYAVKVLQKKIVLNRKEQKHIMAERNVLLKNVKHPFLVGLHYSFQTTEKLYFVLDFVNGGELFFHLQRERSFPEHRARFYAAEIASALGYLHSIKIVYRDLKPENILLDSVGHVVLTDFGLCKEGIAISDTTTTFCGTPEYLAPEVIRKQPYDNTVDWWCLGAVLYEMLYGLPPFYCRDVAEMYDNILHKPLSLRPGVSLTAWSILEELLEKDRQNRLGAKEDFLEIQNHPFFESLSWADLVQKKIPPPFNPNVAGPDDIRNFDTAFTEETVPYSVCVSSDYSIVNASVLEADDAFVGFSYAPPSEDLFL

[7] = target: T3, Serine/threonine-protein kinase Sgk3 (Homo sapiens); conditions: at 1 µM
[8] = target: 5'-AMP-activated protein kinase catalytic subunit alpha-1 (Homo sapiens) (UniProt Q13131); conditions: at 0.1 µM
Chain of 5'-AMP-activated protein kinase catalytic subunit alpha-1 (Homo sapiens) (Q13131 whole entry, looked up): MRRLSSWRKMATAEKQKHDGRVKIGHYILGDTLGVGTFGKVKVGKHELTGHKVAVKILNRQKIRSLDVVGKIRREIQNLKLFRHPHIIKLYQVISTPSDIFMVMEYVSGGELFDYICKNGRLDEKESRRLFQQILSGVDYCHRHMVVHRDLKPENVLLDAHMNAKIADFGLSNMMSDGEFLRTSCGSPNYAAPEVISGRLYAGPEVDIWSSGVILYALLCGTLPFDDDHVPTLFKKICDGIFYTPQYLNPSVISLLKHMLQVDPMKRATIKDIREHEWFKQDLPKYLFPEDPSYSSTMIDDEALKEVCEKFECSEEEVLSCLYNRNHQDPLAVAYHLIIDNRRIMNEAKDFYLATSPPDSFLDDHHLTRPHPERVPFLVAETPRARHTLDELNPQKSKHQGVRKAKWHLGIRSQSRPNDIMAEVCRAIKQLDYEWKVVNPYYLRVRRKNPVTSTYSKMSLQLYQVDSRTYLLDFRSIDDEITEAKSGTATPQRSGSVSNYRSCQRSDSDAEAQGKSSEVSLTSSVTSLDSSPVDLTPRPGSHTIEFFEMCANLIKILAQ

[9] = target: 5'-AMP-activated protein kinase catalytic subunit alpha-1 (Homo sapiens) (UniProt Q13131); conditions: at 1 µM
[10] = target: 5'-AMP-activated protein kinase catalytic subunit alpha-2 (Homo sapiens) (UniProt P54646); conditions: at 0.1 µM
Chain of 5'-AMP-activated protein kinase catalytic subunit alpha-2 (Homo sapiens) (P54646 whole entry, looked up): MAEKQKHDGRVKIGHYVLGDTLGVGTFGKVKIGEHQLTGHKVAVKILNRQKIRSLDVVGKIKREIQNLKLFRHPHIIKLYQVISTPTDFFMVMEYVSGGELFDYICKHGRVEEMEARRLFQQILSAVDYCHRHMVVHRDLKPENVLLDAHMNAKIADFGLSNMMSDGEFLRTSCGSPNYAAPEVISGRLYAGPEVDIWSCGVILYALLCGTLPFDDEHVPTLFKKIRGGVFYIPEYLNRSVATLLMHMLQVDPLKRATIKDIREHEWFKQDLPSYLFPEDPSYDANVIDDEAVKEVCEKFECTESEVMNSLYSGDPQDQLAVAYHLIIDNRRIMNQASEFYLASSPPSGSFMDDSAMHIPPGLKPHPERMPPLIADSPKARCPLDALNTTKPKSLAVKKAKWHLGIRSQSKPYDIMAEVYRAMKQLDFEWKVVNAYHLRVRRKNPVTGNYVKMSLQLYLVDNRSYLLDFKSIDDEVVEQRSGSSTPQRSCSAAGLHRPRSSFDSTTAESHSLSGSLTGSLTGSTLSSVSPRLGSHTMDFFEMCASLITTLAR

[11] = target: 5'-AMP-activated protein kinase catalytic subunit alpha-2 (Homo sapiens) (UniProt P54646); conditions: at 1 µM
[12] = target: T4, NUAK family SNF1-like kinase 1 (Homo sapiens) (UniProt O60285); conditions: at 0.1 µM
T4 sequence (whole entry): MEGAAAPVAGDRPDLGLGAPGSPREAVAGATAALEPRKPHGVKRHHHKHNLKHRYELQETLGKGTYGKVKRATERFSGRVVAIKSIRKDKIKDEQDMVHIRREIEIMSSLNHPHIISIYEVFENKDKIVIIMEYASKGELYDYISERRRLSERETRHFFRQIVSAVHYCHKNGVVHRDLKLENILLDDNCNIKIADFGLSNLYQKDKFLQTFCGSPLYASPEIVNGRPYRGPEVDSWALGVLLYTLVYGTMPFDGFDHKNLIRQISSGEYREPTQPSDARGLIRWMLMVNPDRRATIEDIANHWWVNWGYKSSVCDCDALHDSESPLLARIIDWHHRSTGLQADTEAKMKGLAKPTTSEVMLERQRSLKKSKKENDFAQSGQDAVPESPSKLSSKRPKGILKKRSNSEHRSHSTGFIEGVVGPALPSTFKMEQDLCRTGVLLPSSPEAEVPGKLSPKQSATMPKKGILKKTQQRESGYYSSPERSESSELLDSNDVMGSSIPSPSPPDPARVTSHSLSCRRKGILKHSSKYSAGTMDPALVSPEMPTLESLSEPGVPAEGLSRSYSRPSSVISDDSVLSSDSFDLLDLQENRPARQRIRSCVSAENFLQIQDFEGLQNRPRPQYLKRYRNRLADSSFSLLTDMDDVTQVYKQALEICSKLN

[13] = target: T4, NUAK family SNF1-like kinase 1 (Homo sapiens); conditions: at 1 µM
[14] = target: T5, Serine/threonine-protein kinase BRSK1 (Homo sapiens) (UniProt Q8TDC3); conditions: at 0.1 µM
T5 sequence (whole entry): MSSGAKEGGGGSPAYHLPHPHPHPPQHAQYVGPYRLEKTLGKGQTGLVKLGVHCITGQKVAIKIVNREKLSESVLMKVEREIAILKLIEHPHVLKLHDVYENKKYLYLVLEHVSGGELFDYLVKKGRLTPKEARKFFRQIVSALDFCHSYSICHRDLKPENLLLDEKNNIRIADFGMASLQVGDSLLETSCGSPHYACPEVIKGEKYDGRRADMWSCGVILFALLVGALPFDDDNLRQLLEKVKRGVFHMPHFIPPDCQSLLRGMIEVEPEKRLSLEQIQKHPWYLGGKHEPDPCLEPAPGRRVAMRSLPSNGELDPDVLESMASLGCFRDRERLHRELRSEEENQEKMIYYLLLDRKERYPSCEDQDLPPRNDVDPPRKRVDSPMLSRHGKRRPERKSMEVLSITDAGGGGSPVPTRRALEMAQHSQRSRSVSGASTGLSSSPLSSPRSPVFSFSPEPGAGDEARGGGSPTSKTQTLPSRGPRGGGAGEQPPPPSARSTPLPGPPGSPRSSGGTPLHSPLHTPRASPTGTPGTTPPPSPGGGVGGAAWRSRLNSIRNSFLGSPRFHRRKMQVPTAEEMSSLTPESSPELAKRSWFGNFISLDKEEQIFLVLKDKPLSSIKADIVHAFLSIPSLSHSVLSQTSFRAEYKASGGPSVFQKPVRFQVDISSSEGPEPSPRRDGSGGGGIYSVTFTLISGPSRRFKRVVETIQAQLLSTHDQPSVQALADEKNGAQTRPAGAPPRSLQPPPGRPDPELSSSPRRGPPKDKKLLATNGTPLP

[15] = target: T5, Serine/threonine-protein kinase BRSK1 (Homo sapiens); conditions: at 1 µM
[16] = target: T6, Serine/threonine-protein kinase BRSK2 (Homo sapiens) (UniProt Q8IWQ3); conditions: at 0.1 µM
T6 sequence (whole entry): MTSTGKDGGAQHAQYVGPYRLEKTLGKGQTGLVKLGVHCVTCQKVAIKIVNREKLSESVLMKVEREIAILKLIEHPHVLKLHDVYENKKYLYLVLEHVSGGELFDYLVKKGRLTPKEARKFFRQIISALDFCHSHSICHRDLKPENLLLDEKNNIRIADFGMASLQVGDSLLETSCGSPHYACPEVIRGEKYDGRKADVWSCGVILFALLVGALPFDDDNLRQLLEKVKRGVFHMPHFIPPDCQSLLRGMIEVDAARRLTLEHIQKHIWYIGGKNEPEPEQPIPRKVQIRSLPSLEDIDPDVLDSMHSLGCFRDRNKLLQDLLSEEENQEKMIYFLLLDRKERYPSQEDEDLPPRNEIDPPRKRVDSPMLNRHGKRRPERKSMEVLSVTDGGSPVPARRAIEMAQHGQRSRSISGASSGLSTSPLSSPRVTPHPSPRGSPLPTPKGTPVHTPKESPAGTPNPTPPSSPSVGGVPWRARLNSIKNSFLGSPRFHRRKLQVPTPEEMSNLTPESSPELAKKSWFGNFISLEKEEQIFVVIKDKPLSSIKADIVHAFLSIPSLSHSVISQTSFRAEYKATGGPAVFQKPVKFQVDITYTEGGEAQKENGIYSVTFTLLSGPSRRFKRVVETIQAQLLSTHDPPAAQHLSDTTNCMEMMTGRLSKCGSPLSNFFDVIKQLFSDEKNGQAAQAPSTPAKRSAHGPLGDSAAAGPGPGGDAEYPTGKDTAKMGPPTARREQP

[17] = target: T6, Serine/threonine-protein kinase BRSK2 (Homo sapiens); conditions: at 1 µM
[18] = target: Calcium/calmodulin-dependent protein kinase type 1D (Homo sapiens) (UniProt Q8IU85); conditions: at 0.1 µM
Chain of Calcium/calmodulin-dependent protein kinase type 1D (Homo sapiens) (Q8IU85 whole entry, looked up): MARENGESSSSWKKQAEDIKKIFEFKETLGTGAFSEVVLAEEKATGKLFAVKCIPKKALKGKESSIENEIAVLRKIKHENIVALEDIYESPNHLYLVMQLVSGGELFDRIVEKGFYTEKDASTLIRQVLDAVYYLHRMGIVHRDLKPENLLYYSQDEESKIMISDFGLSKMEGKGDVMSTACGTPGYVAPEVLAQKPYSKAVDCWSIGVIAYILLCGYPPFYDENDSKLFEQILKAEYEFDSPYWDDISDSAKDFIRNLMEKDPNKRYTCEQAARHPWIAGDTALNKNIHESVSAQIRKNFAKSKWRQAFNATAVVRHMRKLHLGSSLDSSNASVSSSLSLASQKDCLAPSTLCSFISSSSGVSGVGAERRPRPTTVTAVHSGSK

[19] = target: Calcium/calmodulin-dependent protein kinase type 1D (Homo sapiens) (UniProt Q8IU85); conditions: at 1 µM
[20] = target: Calcium/calmodulin-dependent protein kinase type II subunit alpha (Homo sapiens) (UniProt Q9UQM7); conditions: at 0.1 µM;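 also: reported values are averages (mean inhibition of CAMK2A)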
Chain of Calcium/calmodulin-dependent protein kinase type II subunit alpha (Homo sapiens) (Q9UQM7 whole entry): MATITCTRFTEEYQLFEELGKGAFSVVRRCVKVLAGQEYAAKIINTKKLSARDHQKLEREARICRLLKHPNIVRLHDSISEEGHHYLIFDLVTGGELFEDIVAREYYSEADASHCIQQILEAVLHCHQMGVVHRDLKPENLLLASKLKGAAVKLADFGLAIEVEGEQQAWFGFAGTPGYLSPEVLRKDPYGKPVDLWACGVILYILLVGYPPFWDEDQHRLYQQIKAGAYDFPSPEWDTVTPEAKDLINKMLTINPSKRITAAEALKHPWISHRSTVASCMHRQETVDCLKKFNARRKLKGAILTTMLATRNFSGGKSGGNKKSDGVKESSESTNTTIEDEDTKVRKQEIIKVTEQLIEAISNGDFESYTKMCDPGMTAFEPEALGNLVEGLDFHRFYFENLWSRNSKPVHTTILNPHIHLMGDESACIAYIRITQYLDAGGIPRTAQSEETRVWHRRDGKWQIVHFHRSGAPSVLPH

Chain of Ribosomal protein S6 kinase alpha-6 (Homo sapiens) (Q9UK32 whole entry): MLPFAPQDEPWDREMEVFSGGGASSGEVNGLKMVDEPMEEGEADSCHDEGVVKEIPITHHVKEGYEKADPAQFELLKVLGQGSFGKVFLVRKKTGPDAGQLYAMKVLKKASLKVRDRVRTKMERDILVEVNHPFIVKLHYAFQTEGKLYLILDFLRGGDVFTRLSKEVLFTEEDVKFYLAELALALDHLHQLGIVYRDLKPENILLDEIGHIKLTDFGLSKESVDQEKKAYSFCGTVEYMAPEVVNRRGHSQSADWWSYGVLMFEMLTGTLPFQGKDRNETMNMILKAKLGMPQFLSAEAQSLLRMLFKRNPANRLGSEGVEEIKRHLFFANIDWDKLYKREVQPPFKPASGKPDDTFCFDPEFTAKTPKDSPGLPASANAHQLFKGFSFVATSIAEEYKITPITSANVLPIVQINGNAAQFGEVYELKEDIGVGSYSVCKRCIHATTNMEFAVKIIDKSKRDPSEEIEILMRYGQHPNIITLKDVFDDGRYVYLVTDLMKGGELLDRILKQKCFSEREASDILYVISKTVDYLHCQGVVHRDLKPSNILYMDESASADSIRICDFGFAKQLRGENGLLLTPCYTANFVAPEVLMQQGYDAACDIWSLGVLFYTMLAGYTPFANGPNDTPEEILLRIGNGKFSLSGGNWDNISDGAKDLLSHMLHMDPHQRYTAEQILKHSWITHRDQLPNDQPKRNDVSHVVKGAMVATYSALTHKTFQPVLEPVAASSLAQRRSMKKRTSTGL

SMILES | inhibition [1] [%] | inhibition [2] [%] | inhibition [3] [%] | inhibition [4] [%] | inhibition [5] [%] | inhibition [6] [%] | inhibition [7] [%] | inhibition [8] [%] | inhibition [9] [%] | inhibition [10] [%] | inhibition [11] [%] | inhibition [12] [%] | inhibition [13] [%] | inhibition [14] [%] | inhibition [15] [%] | inhibition [16] [%] | inhibition [17] [%] | inhibition [18] [%] | inhibition [19] [%] | inhibition [20] [%]
COc1ccc2cc(-c3c(-c4ccncc4)nc(-c4ccc([S+](C)[O-])cc4C)n3C)ccc2c1 (stereo not given) | 0.61 | -0.3 | 0.17 | -1.2 | 0.22 | -0.05 | 0.65 | -0.62 | -0.8 | 3.22 | 1.05 | -1.98 | 4.95 | -0.02 | 3.28 | 0.33 | 3.47 | 0 | 1.15 | -2.89
COc1cc(C)c(N(C)C(=O)CN(C)C)cc1Nc1nc(Nc2cccc(F)c2C(N)=O)c2cc[nH]c2n1 | 4.74 | 1.3 | 0.1 | -3 | 3.7 | 0.02 | 0.78 | 1.44 | 0.94 | -0.28 | 3.07 | 0.7 | 4.1 | 0.88 | -0.02 | 0.05 | 0.83 | 1.27 | 2.67 | 3.48
COc1ccc2ncn(-c3cc(O[C@H](C)c4ccccc4Cl)c(C(N)=O)s3)c2c1 | 3.6 | 2.42 | 2.1 | 0.49 | 2.09 | 3.92 | 5.77 | 2.16 | 2.45 | 2.54 | 1.17 | 0.64 | 15.7 | 2.58 | 17.8 | 6.22 | 28.1 | -1.85 | -1.6 | 1.3
Fc1ccc(-c2ncn(C3CCNCC3)c2-c2ccnc(Oc3ccc(Oc4ccccc4)cc3)n2)cc1 | 3.14 | 1.53 | 2.46 | 3.23 | 3.39 | 4.76 | 2.42 | 2.46 | 4.03 | 8.18 | 3.68 | 0.78 | 0.71 | 3.46 | -0.07 | 1.27 | 1.66 | -0.26 | 3.87 | 2.01
COc1cc(Nc2ncc(-c3ccccc3)o2)cc(OC)c1OC | 6.6 | 1.24 | 5.44 | 3.15 | 1.18 | 0.24 | 0.29 | 0.26 | 9.16 | 5 | 5.35 | 24.4 | 61 | -0.43 | 5.91 | 0.44 | 10.5 | -1.93 | -0.01 | -3.81
FC(F)(F)c1cccc(Nc2nccc(-c3cnn4nc(-c5ccccc5)ccc34)n2)c1 | 0.82 | 2.37 | 2.67 | 1.96 | 1.95 | 2.7 | 1.72 | 1.9 | 1.87 | -0.41 | 2.89 | -0.22 | 4.2 | -0.11 | 4.72 | 1.87 | 2.68 | 0.17 | 0.28 | 0.97
CS(=O)(=O)CCNCc1ccc(-c2ccc3ncnc(Nc4ccc(OCc5ccccc5)c(Br)c4)c3c2)o1 | -1.41 | 1.16 | 0.22 | 2.67 | 1.45 | 3.29 | 3.35 | 2.94 | 1.46 | 1.41 | -0.88 | -0.46 | 0.63 | -1.34 | 2.21 | 1.54 | 2.06 | -1.35 | -0.82 | 2.7
